{
  "source": "the supplement of paper PMC6555819",
  "data": [
    {"tested_on": "PXR:RXRa (NR concentration 270 nM, RXRa partner concentration 90 nM)", "assay": "PBM binding z-score (relative to random genomic background probes); higher = stronger binding; sequences stand for … in GC…GCGATTGACAGCGTAGAATGAAGG", "method_in_brief": "(§1)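 Binding z-scores were set against random background probes. The data came from custom Agilent 4×180K protein-binding microarrays carrying double-stranded probes with 34-nt variable regions, incubated 1 h with ligand-free nuclear receptor dimers. Partner-specific antibodies detected binding, and scanned fluorescence was regression-normalized.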", "values": [
      {"sequence": "TCTCGGAGGACACGAAAGGTCATAGCTCGACATC", "PBM binding z-score": 5.31},
      {"sequence": "CCGGACAGGTGAAAGGTAACTCAGTCTGGTACGC", "PBM binding z-score": 0.988},
      {"sequence": "CCAGACAGGTGAGAAGGTAACTTAGCCTCGATTA", "PBM binding z-score": -0.169},
      {"sequence": "TCGAGTAGGTTAGTCGGGGCATTCAACCAACATA", "PBM binding z-score": 0.309},
      {"sequence": "CCTTGCAGGCCAATCTGGGTCACTCAAGGCTTGA", "PBM binding z-score": 1.02},
      {"sequence": "CTCGAAAGGTCGGTTGAGGTGAGTACACGGATAA", "PBM binding z-score": 3.2},
      {"sequence": "CCTGCTAGGTCGATGGTCAGCTAAAGCAGCTCGC", "PBM binding z-score": -0.314},
      {"sequence": "CCTCGGAGGACAGAAGGTCAGGGCTGTCCGCTTT", "PBM binding z-score": 1.65},
      {"sequence": "CCTACTGGGCCAAGGTCAATGATCAGTCAAAGCA", "PBM binding z-score": 2.51}
    ]},
    {"tested_on": "PXR homodimer (NR concentration 270 nM)", "assay": "PBM binding z-score (relative to random genomic background probes); higher = stronger binding; sequences stand for … in GC…GCGATTGACAGCGTAGAATGAAGG", "method_in_brief": "as §1", "values": [
      {"sequence": "ATCGAAAGGTAGACGAGGTGAGTATACACCGTTT", "PBM binding z-score": -0.144},
      {"sequence": "CAGCCTAGGTCAGGGCCGGTATAGGAGGAACGTT", "PBM binding z-score": -0.999},
      {"sequence": "CAAACTAGGTCAAGAGGTCGAAGTCCGCTTCCCG", "PBM binding z-score": 0.441},
      {"sequence": "TAGCCTAGGTCATTGGGGCAGTATAGTACGCATC", "PBM binding z-score": 0.425},
      {"sequence": "CGAACTAGGTCATTGACAGGACAGTGAATAGTAA", "PBM binding z-score": 0.245},
      {"sequence": "AGATGTAGGTTACATCCGGGTCATTCAGGCTATG", "PBM binding z-score": 2.06},
      {"sequence": "CAAACTAGGTCAAAGAGGTCAAAGTCCGTGCGTA", "PBM binding z-score": 10.5},
      {"sequence": "CATACAGGGTCAGCTAGGCCAGGGTAGGGACGGC", "PBM binding z-score": -0.00796},
      {"sequence": "GCTTACGGGTCGAAGGTTATAGCATGAATAGAAT", "PBM binding z-score": -0.142},
      {"sequence": "CCTATTGGGCCACGAAAGGTCATTGATTCAGTGA", "PBM binding z-score": 1.47},
      {"sequence": "CCCACTGGGCCAAAGGTCATTGATTCCAATGCTC", "PBM binding z-score": 1.81},
      {"sequence": "CCGACTGGGGCAAAAGTTACCATACTCAGTACGA", "PBM binding z-score": -0.137},
      {"sequence": "ACTAGCAGGCCAAGTTTGGGTCACTCTAACAAAG", "PBM binding z-score": -0.149},
      {"sequence": "CGAACTAAGTCAGAACAGGACAGTGAAGGATGAT", "PBM binding z-score": 0.204},
      {"sequence": "ACAGACAGTTGATGAAGGTAACTCAGGCTATCAT", "PBM binding z-score": 0.258},
      {"sequence": "ATCTCTAGGTAACCAAGTTCAGTGGATGCCGAAC", "PBM binding z-score": 1.5},
      {"sequence": "CAAACTAGGTCACCGGAAGGTCAAGGTCCGCATG", "PBM binding z-score": 1.49},
      {"sequence": "CCTTACGGGTCACTGACAGTTTATAGCATTTGGA", "PBM binding z-score": 0.495},
      {"sequence": "AGGCAAAGTTCAGGACGAGGTAACGTAAAGCACG", "PBM binding z-score": 1.59},
      {"sequence": "CGTCCAAGGCCAGCAGGTCAGTGAAAGCGACGTG", "PBM binding z-score": -0.389},
      {"sequence": "ATCTCTAGGTAAGACTCAGTGCAGTGAAGAACGC", "PBM binding z-score": 0.592},
      {"sequence": "CCGACTGGGGCATAAGGTTAACATAAGCCAGCCC", "PBM binding z-score": -0.242},
      {"sequence": "CCTAGCAGGCCAGGGTCACTCATGCATTTCGCTT", "PBM binding z-score": -0.121},
      {"sequence": "CAAACTAGGTCAAGAGGTCATAGTCCGCTTCCCG", "PBM binding z-score": 2.28},
      {"sequence": "ATCTCTAGGTAAGAGTCAGTTCAGTGAAGAACGC", "PBM binding z-score": 1.13},
      {"sequence": "GGAACGAGGGCGAGTTGATAGCAGAGTTTGATGG", "PBM binding z-score": -0.021},
      {"sequence": "CGTCAATGTTCAAGGTAACGTAACAGAAAGCAGC", "PBM binding z-score": -0.0049},
      {"sequence": "CCTACTGGGCCAAGGGCATTGATCAGTCAAAGCA", "PBM binding z-score": -0.173},
      {"sequence": "ATATGTCGGTTATCGGGTCATTCAGTTTGCGCAT", "PBM binding z-score": 7.06},
      {"sequence": "GCTAGCAGGCCATTTGGGTCACTCAGTGACGGGC", "PBM binding z-score": -0.321},
      {"sequence": "CATTACGGGTCAAGGTTATAGCACGGGTGGTACG", "PBM binding z-score": 0.701},
      {"sequence": "TCTCGGAGGACACGAAAGGTCATAGCTCGACATC", "PBM binding z-score": 1.81},
      {"sequence": "CCGGACAGGTGAAAGGTAACTCAGTCTGGTACGC", "PBM binding z-score": 0.241},
      {"sequence": "CCAGACAGGTGAGAAGGTAACTTAGCCTCGATTA", "PBM binding z-score": 0.402},
      {"sequence": "TCGAGTAGGTTAGTCGGGGCATTCAACCAACATA", "PBM binding z-score": -0.2},
      {"sequence": "CCTTGCAGGCCAATCTGGGTCACTCAAGGCTTGA", "PBM binding z-score": -0.543},
      {"sequence": "CTCGAAAGGTCGGTTGAGGTGAGTACACGGATAA", "PBM binding z-score": 0.172},
      {"sequence": "CCTGCTAGGTCGATGGTCAGCTAAAGCAGCTCGC", "PBM binding z-score": -0.494},
      {"sequence": "CCTCGGAGGACAGAAGGTCAGGGCTGTCCGCTTT", "PBM binding z-score": -0.651},
      {"sequence": "CCTACTGGGCCAAGGTCAATGATCAGTCAAAGCA", "PBM binding z-score": 0.323}
    ]}
  ]
}
